# Data taken from ChEMBL document CHEMBL4513216, “Probing the Open Global Health Chemical Diversity Library for Multistage-Active Starting Points for Next-Generation Antimalarials” (ACS Infect Dis, 2020).
# The campaign covered roughly 69,000 compounds. About 8,600 (12%) showed an effect of 50% or more. Many of the other results were omitted from the sample, so strong results are more common in it than they were.
# Test system: Plasmodium berghei
# Experiment: Screen against P. berghei liver stage (PbLuc), transformed with Luciferase, at 10uM
# Format: functional, HepG2
# Details: tested at 10 uM
row,Compound,INHIBITION [%]
1,Cc1cc(C(=O)N2CCN[C@H](C)C2)c2ccc(F)cc2n1,12.2
2,CC1CCCCN1C(=O)c1ccn(COc2ccc(F)cc2)n1 (stereo not drawn),-3.11
3,N#Cc1ccc(CN2CCN(c3cncc(Cl)n3)CC2=O)cc1,-5.33
4,Cc1cc(F)ccc1C(=O)N1CCN(C)C2(CCC(=O)N(C)CC2)C1 (stereo not drawn),25.8
5,CN(Cc1cnccn1)c1cncc(Br)c1,45.9
6,COc1cc(CNCc2ccc(NC(=O)NC(C)C)cc2)cc(OC)c1,60
7,COc1cccc2c1OCC(CNc1ccc(C)nn1)C2 (stereo not drawn),42.7
8,CS(=O)(=O)c1nnc(NC(=O)CCc2cc(F)ccc2F)[nH]1,43.7
9,Cc1ccc(-c2nc(CN3CCC(N4CCNC4=O)CC3)co2)cc1,26.5
10,O=C(CSC1=NS(=O)(=O)c2cc(F)ccc2N1)c1ccccc1,10.2
11,O=C1NCc2ccccc2CC12CCCN(CCCc1ccccc1)C2 (stereo not drawn),27.5
12,CN1CC(=O)N(c2cnn(C)c2)CC12CCN(Cc1nccn1C)C2 (stereo not drawn),11.8
13,CCOc1ccc(N(CC(=O)c2ccccc2)C2=NCCCCC2)cc1,68.7
14,COc1cccc(CNCCc2cc(F)cc3c2OCOC3)c1OC,30
15,CC(c1nncn1C)n1cc(-c2cc(CN3CCCC3)cs2)nn1 (stereo not drawn),57.2
16,COCCN1CCO[C@@H]2CN(Cc3ccc(C)o3)C[C@@H]2C1,-0.554
17,Cc1cnn(CC2CN(Cc3csc(C4CCCC4)n3)CCO2)c1 (stereo not drawn),-6.44
18,CC(C)Cc1cc(CNC(=O)c2cccc3c2OCC3)no1,52.6
19,CCCc1nc(CNCC2CCCN2c2cccnn2)cs1 (stereo not drawn),48.2
20,O=C(c1cc(C2CC2)on1)N1C[C@H]2CC[C@](O)(c3ccccc3F)[C@H]2C1,53.45
21,COCCNC(=O)c1nc(NS(=O)(=O)c2ccccc2)sc1C,17.7
22,Cc1nc(N2CCN(c3ccccc3)CC2)c2c(n1)c(C)nn2C,25.1
23,CCOc1ccccc1CC(=O)N1CCCC(c2ncc[nH]2)C1 (stereo not drawn),19.7

row,Compound,INHIBITION [%]
1,O=C([C@@H]1CCCO1)N1CCOCC2(CCN(Cc3cccnc3)C2)C1 (stereo partly drawn),40.3
2,COc1ccc2c3c1CN(C(=O)N(C)C)CC3=CC(C)(C)CO2,25.3
3,Cc1nccc([C@@H]2C[C@@H]3CCN(Cc4c(C)noc4C)C[C@H]3O2)n1,67.2
4,CN(Cc1cnn(C)c1)C1CCCN(Cc2noc(C3CC3)n2)C1 (stereo not drawn),14.9
5,O=C(Nc1cc(-c2ccccc2)on1)N1CC[C@H](O)C1,-51.7
6,O=C(NCC1CCOCC1)[C@H]1C[C@@H]2CCN(c3nncs3)C[C@@H]2O1,24.3
7,O=C(Cc1ccc2c(c1)CCO2)N1CCN(c2nccs2)CC1,9.14
8,Cc1c(C(=O)N2CCOCC2)n(C)c2ccc(Cl)cc12,-1.3
9,CN(Cc1noc(C2CC2)n1)C1CCCN(c2cccnn2)C1 (stereo not drawn),5.9
10,Cc1nnsc1C(=O)N1CC(c2nc3ccccc3[nH]2)C1,49.4
11,CNC(=O)CN1CCCC12CCN(C(=O)c1ccccc1F)CC2,-35.6
12,O=C(Nc1ccccc1)C1=CC2(CCNCC2)c2ccccc21,48.2
13,Cc1occc1C(=O)N1CCC2(CC1)CN(Cc1nccs1)CCO2,30.3
14,O=C(Nc1ccc2c(c1)OCO2)Nc1cnn(C2CCOCC2)c1,36.5
15,O=C(Cc1ccccc1)N1CCC2(CCN2Cc2ccc(F)cc2)C1 (stereo not drawn),1.34
16,COc1ccc(CC(C)(O)CNC(=O)c2cccs2)cc1 (stereo not drawn),-18
17,COc1cccc(CNc2cccnc2-n2cccn2)c1OC,17.3
18,Cc1nc(C)c(C(=O)N2CCc3c(C)cccc32)o1,5.91
19,CN1CCN(CCc2ncnn2-c2ccc3c(c2)OCO3)CC1,89.9
20,Cc1ccc(C)n1-c1c(C(=O)NCC(C)Cn2cccn2)cnn1C (stereo not drawn),5.36
21,Cc1cc(C)n(CC2CN(Cc3noc(C)n3)CCO2)n1 (stereo not drawn),5.7
22,CCN1CCN(C(=O)c2cc(-c3ccc(C)o3)n[nH]2)[C@H]2CS(=O)(=O)C[C@H]21,-1.04
23,CCC=C(C)C(=O)NCc1ccc(OC)nc1,-0.514

row,Compound,INHIBITION [%]
1,COCCN1C[C@H]2CN(Cc3cccc(OC)c3)CCN2C1=O,24.8
2,COc1cc(CNc2cnn(C(C)(C)C)c(=O)c2Cl)ccn1,70.6
3,COc1ccc(CN2CCC(CO)(Cc3ccc(Cl)cc3)CC2)c(O)c1,31.6
4,COc1ccc(CC(=O)NC2CCc3nc(C)cn3C2)cc1 (stereo not drawn),46.6
5,Cc1ccnc(OC[C@]23COC[C@H]2CN(C(=O)Cc2ccsc2)C3)n1,-39.9
6,CCc1nc(CN2CCCN(CC(O)c3ccccc3)CC2)no1 (stereo not drawn),-11.4
7,CC(CC#N)N(C)Cc1ccccc1Cl (stereo not drawn),38.5
8,Cc1n[nH]c(CCC(=O)N2CCOC(Cc3ccc(F)cc3)C2)c1C (stereo not drawn),55.4
9,Cc1ccc(O)c(CNC2CCc3nc(C(C)C)nn3C2)n1 (stereo not drawn),15.8
10,Cc1cc(N2CCN(Cc3ccc(-c4cc[nH]n4)o3)CC2)cc(C)n1,52.4
11,CCN(C(=O)CCCOc1ccccc1F)c1ccncc1,-26.8
12,CN(Cc1cncnc1)[C@@H]1CN(C(=O)c2ccco2)[C@@H]2CCCO[C@H]12,26.7
13,Cc1ccc(NC2CCN(C(=O)Cn3nc(C)cc3C)CC2)nn1,3.81
14,Cc1ccc(CC2CCCN2CC(=O)NCc2ccccn2)cc1 (stereo not drawn),28.4
15,CN(Cc1ccc(Cl)s1)C(=O)COc1cccc(C(N)=O)c1,-19
16,COCCN1C[C@H]2CCN(C(=O)Nc3ccccc3C)CC[C@H]2S1(=O)=O,34.6
17,CCn1ccnc1CN1CCN(CCOc2ccccc2OC)CC1,27.1
18,CC(C)c1nc(C2CCCN2CC(=O)Nc2ccc(Cl)cn2)no1 (stereo not drawn),54.6
19,CCCc1cc(C(=O)N(C)Cc2ccc(OC)c3ncccc23)n(C)n1,67.9
20,CNC(=O)C1(CCCc2ccccn2)CCN1Cc1coc(C)n1 (stereo not drawn),9.05
21,CC(c1ccccn1)N(C)Cc1ccc(CCC(C)(C)O)cc1 (stereo not drawn),36.6
22,COc1ccc(C)cc1NC(=O)CNc1ccn(CC(N)=O)n1,-41.6
